Outcome and AC50 data for two molecules are collected here from PubChem BioAssay AID2284125 (EPA ToxCast).

Activity calls are given as the source filed them. Rule for the calls: active = hit-call score of the fitted dose curve at least 0.9, where 1 is the maximum; inactive = score below 0.9.

In general, AC50 refers to the midpoint of the concentration-response curve, whichever way the signal moves.

This assay deals with Beta-2 adrenergic receptor (Homo sapiens) (UniProt P07550). The experiment in a line: ERF_FR_GPCR_hADRB2: Eurofins (ERF) G Protein-Coupled Receptor (GPCR) Radioligand Binding LeadHunter Assay for human Adrenoceptor Receptor beta2 Antagonism, conducted at France lab site. The protocol: ERF_FR_GPCR_hADRB2 is a biochemical, single-readout assay that uses extracted gene-proteins in a cell-free assay. Measurements were taken 2 hour after chemical dosing in a 96-well plate. See beta2 Human Adrenoceptor GPCR Binding (Antagonist Radioligand) Assay, Cerep.ERF_FR_GPCR_hADRB2 is an assay component calculated from the ERF_FR_GPCR_hADRB2 assay. It is designed to measure radioligand binding using a type of binding reporter as detected by scintillation counting with radiometry technology.Data from the assay component ERF_FR_GPCR_hADRB2 was analyzed at the assay endpoint, ERF_FR_GPCR_hADRB2, in the positive analysis fitting direction relative to DMSO as the negative control and baseline of activity. Using a type of binding reporter, loss-of-signal activity can be used to understand changes in binding as they relate to gene ADRB2. To generalize the intended target to other relatable targets, this assay endpoint is annotated to the gpcr intended target family, where the subfamily is adrenoceptor.
Chain of Beta-2 adrenergic receptor (Homo sapiens) (P07550 whole entry, looked up): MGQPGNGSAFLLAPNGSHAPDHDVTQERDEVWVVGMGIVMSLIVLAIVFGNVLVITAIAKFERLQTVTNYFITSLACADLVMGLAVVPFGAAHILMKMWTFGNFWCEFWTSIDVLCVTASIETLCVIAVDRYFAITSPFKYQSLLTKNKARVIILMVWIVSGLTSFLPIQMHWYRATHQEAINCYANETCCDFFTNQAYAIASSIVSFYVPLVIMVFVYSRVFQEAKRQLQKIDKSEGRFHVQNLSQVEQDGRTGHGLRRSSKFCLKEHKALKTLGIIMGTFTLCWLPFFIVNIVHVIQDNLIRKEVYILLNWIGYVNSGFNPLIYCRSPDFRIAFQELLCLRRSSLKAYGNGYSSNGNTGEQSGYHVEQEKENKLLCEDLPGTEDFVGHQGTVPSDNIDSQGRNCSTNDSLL
Human cells are incubated for 60 minutes in room temprature, using [3H](-)CGP 12177 ligand at 0.3 Kd (nM) with ICI 118551 control inhibitor.Test Sample Requirements: Minimum for 1) Screen: 60 ul of 10 mM stock -OR- 1 mg (pre-weighed) for […] uM final testing. 2) Dose Response: 90 ul of 10 mM stock -OR- 1 mg (pre-weighed) for a top concentration at 10 uM.
As for `COc1cc(CCC(=O)CC(=O)CCc2ccc(O)c(OC)c2)ccc1O`, the molecule was called inactive.
As to `O=C(/C=C/c1ccc(O)cc1)CC(=O)/C=C/c1ccc(O)cc1`, the AC50 is 3.68 µM (active).
